rTrxR1 inhibitor = inhibitors of rat thioredoxin reductase 1 | recombinant rTrxR1, NADPH fluorescence consumption, selenite substrate | Potency, µM (titrated, usually from 114 µM), without a hit: top-dose activity change, negative = inhibition, usual class: inhibitors | 390,000 compounds, 1% hits | AID 588453; further: potency means the concentration at half of the fitted maximal effect; nearly all actives have a fitted effect of over 65% in size
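Rat TrxR1 (90 nM in the dispensed reagent) was pre-reduced with 400 uM NADPH for 5 min at room temperature, then incubated with compound for 15 min. After 400 uM selenite was added, NADPH fluorescence (Ex 340/Em 450 nm) was followed for 8 min.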
Eya2 phos inh = Eya2 (human) phosphatase inhibition; O00167; recombinant Eya2, OMFP fluorescence dephosphorylation (OMFP is methylfluorescein phosphate); Potency, µM (titrated, usually from 76.9 µM), without a hit: at the top dose activity, negative = inhibition, most hits filed as inhibitors; 330,000 compounds, 0.006% hits; AID 488837; further: potency means the concentration at half of the fitted maximal effect
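Eya2 (0.2 uM) preincubated 10 min at ambient with compound, then OMFP substrate added at 50 uM; 10 min reaction in 50 mM HEPES pH 7.5, 50 mM NaCl, 5 uM MgCl2, 0.05% BSA, 1 mM DTT. Fluorescence read at Ex 485/Em 525 nm.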
mIDH1 inhibitor = human IDH1 R132H inhibition | O75874 | IDH1-R132H enzyme, NADPH consumption, diaphorase/resazurin fluorescence | Potency, µM (top dose mostly 76.6 µM), for the others: at the highest dose activity change, negative = inhibition, actives largely listed as inhibitors | 390,000 compounds, 0.093% hits | AID 602179; further: potency means the concentration at half of the fitted maximal effect; nearly all actives have a fitted effect of over 65% in size
Target sequence (O75874 whole entry R132H, stated change not applied): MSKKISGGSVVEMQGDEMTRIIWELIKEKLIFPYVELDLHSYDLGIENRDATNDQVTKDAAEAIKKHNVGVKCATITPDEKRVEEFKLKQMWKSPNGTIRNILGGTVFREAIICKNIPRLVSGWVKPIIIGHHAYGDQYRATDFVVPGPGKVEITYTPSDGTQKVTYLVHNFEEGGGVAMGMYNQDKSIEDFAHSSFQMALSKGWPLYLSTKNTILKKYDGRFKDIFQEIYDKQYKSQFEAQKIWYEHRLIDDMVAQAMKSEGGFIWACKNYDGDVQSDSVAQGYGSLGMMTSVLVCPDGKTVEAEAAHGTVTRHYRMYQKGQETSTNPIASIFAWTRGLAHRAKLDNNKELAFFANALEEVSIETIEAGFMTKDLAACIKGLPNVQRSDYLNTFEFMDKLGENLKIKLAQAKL
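IDH1-R132H (0.5 ug/mL) preincubated 30 min with compound, then NADPH (0.016 mM) and alpha-KG (2 mM) added; 80 min at RT, pH 7.5. Remaining NADPH coupled via diaphorase/resazurin to fluorescence (540/590 nm); concentration-response curves normalized to no-enzyme control.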
FBPA coupling cs = coupling enzyme interference in Giardia aldolase counter-screen. 290,000 compounds, 0.67% hits. activity change, negative = inhibition, % at 58.2 µM, hits read low. coupling enzyme system counterscreen, AmpLite Red fluorescence; in the data active means activity change below about -30%
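Activity here indicates interference with the coupling reaction, not aldolase inhibition. Compounds at 57.5 uM final met coupling enzymes for 10 min at RT; substrate and AmpLite Red detection followed, with a 525/598 nm fluorescence read after 20 min.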
TrxR1 substrate = is turned over as a substrate by rat TrxR1. O89049. purified TrxR1 substrate turnover, NADPH consumption readout. Potency, µM (series often up to 114 µM), for inactives: at the top dose activity change, negative = substrate turnover. 390,000 compounds, 0.01% hits. AID 588456; further: potency means the concentration at half of the fitted maximal effect; nearly all actives have a fitted effect of over 50% in size
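Rat TrxR1, dispensed at 90 nM, was prereduced with 400 uM NADPH (final) for 5 min at ~22 deg C, then incubated with compound 15 min before 400 uM selenite. A first-read NADPH fluorescence drop versus no-compound background flagged substrates.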
* hit, by the source's call; ? = inconclusive; . = not tested or not shown; [ ] = remark or other dose. Sampled rows, rich in hits. Any-hit rate of the full collection: about 1.5%. Unless noted, the call rests on the fitted dose curve; in most records, active means well fitted curve in the direction sought with a large enough effect; inconclusive means small, poorly fitted or top-dose-only effect, or another doubt; inactive means no such curve, though single readings can be large; an effect the other way counts as inactive or inconclusive. On the % scale 0 is the no-effect control and ±100 the full control effect.

SMILES	rTrxR1 inhibitor	Eya2 phos inh	mIDH1 inhibitor	FBPA coupling cs	TrxR1 substrate
Cc1ccc(CS(=O)(=O)c2ccc(C(=O)N3CCCCC3)cc2[N+](=O)[O-])cc1	-52%	0%	4%	0	12%[57.1 µM]
C[N+](C)(C)c1ccc(/C=C/c2ccnc3ccccc23)cc1	?	.	.	.	-1%
c1ccc(-c2nn[nH]n2)c(Nc2cccc3c2CCCC3)c1	.	.	.	10	.
NOCc1ccccc1	.	.	.	-2	.
CC(C)C[C@H](NC(=O)[C@H](CO)NC(=O)[C@@H]1CCCN1C(=O)[C@H](Cc1ccc(O)cc1)NC(=O)[C@H](CC(C)C)NC(=O)[C@H](CC(C)C)NC(=O)[C@@H]1CCCN1C(=O)[C@@H](NC(=O)[C@H](CO)NC(=O)[C@H](CO)NC(=O)[C@H](CO)NC(=O)[C@H](CO)NC(=O)[C@@H]1CCCN1C(=O)[C@@H](NC(=O)[C@@H](N)CO)C(C)C)[C@@H](C)O)C(=O)N[C@@H](C)C(=O)N[C@@H](CC(C)C)C(=O)N1CCC[C@H]1C(=O)N[C@@H](C)C(=O)N1CCC[C@H]1C(=O)O	.	.	.	2	.
O=C(CCN1CCCCCC1)c1ccccc1	0.89µM*	-5%	3%	0	10%[11.4 µM]
COc1cccc2c(=O)c3cccc(N)c3[nH]c12	-10%	6%	9%	-56*	-6%
Cc1ccc(NC(=O)COc2ccccc2C(=O)Nc2ccccc2)cc1	3%	.	.	.	-4%
NS(=O)(=O)c1ccc(Nc2ccc([N+](=O)[O-])c3nonc23)cc1	-12%	4%	4%	-33*	-12%
CCOC(=O)c1oc2cccc(OCC(O)CNC(C)C)c2c1C (centres undefined)	68%	2%	5%	-76*	185%
Cc1nnc(C)c2c(C)n(C(C)c3ccccc3)c(C)c12 (centres undefined)	-8%[57.1 µM]	4%	2%	-33*	7%[57.1 µM]
CCn1c(SCC(=O)Nc2ccc3c(c2)OCCO3)nnc1-c1ccco1	-11%	4%	12%	-11	8%
C=CC1=C(C(=O)O)N2C(=O)C(NC(=O)Cc3ccccc3)C2SC1 (centres undefined)	?	12%	-1%	-42*	7%
O=C1CCN2C=Nc3cccc4ccc1c2c34	-8%	?	18%	-30*	-4%
CCCCn1cnc2c(SCc3ccc([N+](=O)[O-])cc3)nc(N)nc21	5%	.	0%	.	-4%
CCOc1cc(/C=C2\C(=O)N(CCc3ccc(OC)c(OC)c3)C(C)=C2C(=O)OC)ccc1O	?	-2%	4%	-16	-4%
CSc1ccc(/C=C2\C=Cc3ccc([N+](=O)[O-])cc32)cc1	?	.	.	.	-8%
CCN1C(=O)[C@@H]2[C@@H](c3ccc(-c4ccc(OC)cc4)c(OC)c3)N3CCCC[C@@]3(C(=O)OC)[C@@H]2C1=O	11%[57.1 µM]	-16%	-19%	.	10%[57.1 µM]
CCCC(=O)NC(c1cccs1)c1cc([N+](=O)[O-])c2cccnc2c1O (centres undefined)	-30%	1%	?	-32*	-24%
O=C(Nc1nc2n(n1)C(c1ccccc1)C=C(c1ccccc1)N2)c1ccccc1 (centres undefined)	56µM*	.	-15%	.	10%
CSCC[C@H](N)C(=O)N[C@@H](C)C(=O)NCC(=O)N[C@@H](CCCN=C(N)N)C(=O)N[C@@H](CO)C(=O)NCC(=O)N[C@@H](CC(=O)O)C(=O)N[C@@H](CO)C(=O)N[C@@H](CC(=O)O)C(=O)N[C@@H](CCC(=O)O)C(=O)N[C@@H](CC(=O)O)C(=O)N[C@@H](CC(C)C)C(=O)N[C@@H](CC(C)C)C(=O)N[C@@H](CCCCN)C(=O)N[C@@H](C)C(=O)N[C@H](C(=O)O)C(C)C	.	.	.	2	.
O=C(c1ccco1)N1CCN(S(=O)(=O)c2ccc(Br)s2)CC1	10µM*	-14%	0%	9	10%
CC1=CC(=O)C=C(C)C1=NOc1ccccc1[N+](=O)[O-]	?	-3%	3%	-37*	-8%
CC(=O)Oc1cc2c(C(=O)NCCCN3CCOCC3)c(C)oc2c2ccccc12	?	-1%	1%	-38*	9%
Cc1ccc(Cn2ncc(Cl)c(Cl)c2=O)cc1	6.3µM*	-3%	8%	0	5%
O=C(CCNc1cc(Cl)cc(Cl)c1)c1cccs1	28µM*	-3%	1%	0	3%
COC(=O)c1ccc2c(c1)sc(=NC(=O)CCS(=O)(=O)c1ccccc1)n2C	-14%	-22%	3%	.	19%
CCOC(=O)N1C=CC=C[C@@H]2[C@@H](N3C(=O)c4ccccc4C3=O)C(=O)N21	16µM*	6%	-3%	-1	7%
C=C1C=C(C(F)F)n2ncc(C(=O)NCc3ccccc3)c2N1	12%	.	.	.	5%

Source: PubChem
